Measured values: PMC11062922 (Nature Chemical Biology, 2023)
Read-outs that look alike come from different tables or passages of the source.

Legend:
AAK1 = system: AAK1; set-up: species or system human, MV4-11 + K-562 + COLO205 + SK-N-BE2 + OVCAR-8; conditions: read-out: apparent Kd, compound concentrations: 100 nM and 1000 nM (sheet 'Samples'), n = 1
CLK1 = system: CLK1; set-up: species or system human, MV4-11 + K-562 + COLO205 + SK-N-BE2 + OVCAR-8; conditions: read-out: apparent Kd, compound concentrations: 100 nM and 1000 nM (sheet 'Samples'), n = 1
CLK4 = system: CLK4; set-up: species or system human, MV4-11 + K-562 + COLO205 + SK-N-BE2 + OVCAR-8; conditions: read-out: apparent Kd, compound concentrations: 100 nM and 1000 nM (sheet 'Samples'), n = 1
CSNK2A1;CSNK2A3 = system: CSNK2A1;CSNK2A3; set-up: species or system human, MV4-11 + K-562 + COLO205 + SK-N-BE2 + OVCAR-8; conditions: read-out: apparent Kd, compound concentrations: 100 nM and 1000 nM (sheet 'Samples'), n = 1
CSNK2A2 = system: CSNK2A2; set-up: species or system human, MV4-11 + K-562 + COLO205 + SK-N-BE2 + OVCAR-8; conditions: read-out: apparent Kd, compound concentrations: 100 nM and 1000 nM (sheet 'Samples'), n = 1
GAK = system: GAK; set-up: species or system human, MV4-11 + K-562 + COLO205 + SK-N-BE2 + OVCAR-8; conditions: read-out: apparent Kd, compound concentrations: 100 nM and 1000 nM (sheet 'Samples'), n = 1
Q6ZSR9 = Q6ZSR9 (human, UniProt Q6ZSR9); set-up: species or system MV4-11 + K-562 + COLO205 + SK-N-BE2 + OVCAR-8; conditions: read-out: apparent Kd, compound concentrations: 100 nM and 1000 nM (sheet 'Samples'), n = 1
Q6ZSR9, sequence (Q6ZSR9 whole entry, looked up): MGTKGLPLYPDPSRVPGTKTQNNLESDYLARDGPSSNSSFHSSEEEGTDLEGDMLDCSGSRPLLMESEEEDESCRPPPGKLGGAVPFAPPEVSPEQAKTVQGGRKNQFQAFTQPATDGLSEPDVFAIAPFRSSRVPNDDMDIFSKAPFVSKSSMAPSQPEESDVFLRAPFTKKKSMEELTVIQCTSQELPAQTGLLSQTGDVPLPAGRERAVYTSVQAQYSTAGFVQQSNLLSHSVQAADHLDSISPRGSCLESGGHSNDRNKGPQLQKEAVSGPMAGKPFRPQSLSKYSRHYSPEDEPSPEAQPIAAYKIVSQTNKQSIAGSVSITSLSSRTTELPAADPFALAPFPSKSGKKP

ABL1 = system: ABL1; set-up: species or system human, MV4-11 + K-562 + COLO205 + SK-N-BE2 + OVCAR-8; conditions: read-out: apparent Kd, compound concentrations: 100 nM and 1000 nM (sheet 'Samples'), n = 1
ABL2 = system: ABL2; set-up: species or system human, MV4-11 + K-562 + COLO205 + SK-N-BE2 + OVCAR-8; conditions: read-out: apparent Kd, compound concentrations: 100 nM and 1000 nM (sheet 'Samples'), n = 1
BCR = system: BCR; set-up: species or system human, MV4-11 + K-562 + COLO205 + SK-N-BE2 + OVCAR-8; conditions: read-out: apparent Kd, compound concentrations: 100 nM and 1000 nM (sheet 'Samples'), n = 1
FYN = system: FYN; set-up: species or system human, MV4-11 + K-562 + COLO205 + SK-N-BE2 + OVCAR-8; conditions: read-out: apparent Kd, compound concentrations: 100 nM and 1000 nM (sheet 'Samples'), n = 1
HCK = system: HCK; set-up: species or system human, MV4-11 + K-562 + COLO205 + SK-N-BE2 + OVCAR-8; conditions: read-out: apparent Kd, compound concentrations: 100 nM and 1000 nM (sheet 'Samples'), n = 1
LCK = system: LCK; set-up: species or system human, MV4-11 + K-562 + COLO205 + SK-N-BE2 + OVCAR-8; conditions: read-out: apparent Kd, compound concentrations: 100 nM and 1000 nM (sheet 'Samples'), n = 1
PTK6 = system: PTK6; set-up: species or system human, MV4-11 + K-562 + COLO205 + SK-N-BE2 + OVCAR-8; conditions: read-out: apparent Kd, compound concentrations: 100 nM and 1000 nM (sheet 'Samples'), n = 1
RET = system: RET; set-up: species or system human, MV4-11 + K-562 + COLO205 + SK-N-BE2 + OVCAR-8; conditions: read-out: apparent Kd; compound concentrations: 100 nM and 1000 nM (sheet 'Samples'), CATDS: 1.39088138771742E-2; n = 1
RIPK2 = system: RIPK2; set-up: species or system human, MV4-11 + K-562 + COLO205 + SK-N-BE2 + OVCAR-8; conditions: read-out: apparent Kd, compound concentrations: 100 nM and 1000 nM (sheet 'Samples'), n = 1
TNK1 = system: TNK1; set-up: species or system human, MV4-11 + K-562 + COLO205 + SK-N-BE2 + OVCAR-8; conditions: read-out: apparent Kd; compound concentrations: 100 nM and 1000 nM (sheet 'Samples'), CATDS: 2.1497624040677302E-2; n = 1
YES1 = system: YES1; set-up: species or system human, MV4-11 + K-562 + COLO205 + SK-N-BE2 + OVCAR-8; conditions: read-out: apparent Kd, compound concentrations: 100 nM and 1000 nM (sheet 'Samples'), n = 1
RIPK3 = system: RIPK3; set-up: species or system human, MV4-11 + K-562 + COLO205 + SK-N-BE2 + OVCAR-8; conditions: read-out: apparent Kd, compound concentrations: 100 nM and 1000 nM (sheet 'Samples'), n = 1

SMILES: Cl.O=C1N=C(NCc2ccccn2)S/C1=C\c1ccc2ncccc2c1 [RO4874953-001]
- potency estimated from few doses (AAK1; CATDS: 0.10575738699934099): 813 nM
- potency estimated from few doses (CLK1; CATDS: 9.3934655889041305E-2): 1020 nM
- potency estimated from few doses (CLK4; CATDS: 0.12673851417901799): 598 nM
- potency estimated from few doses (CSNK2A1;CSNK2A3; CATDS: 0.103683643435769): 843 nM
- potency estimated from few doses (CSNK2A2; CATDS: 0.101925374884365): 870 nM
- potency estimated from few doses (GAK; CATDS: 8.1785679571560799E-2): 1370 nM
- potency estimated from few doses (Q6ZSR9; CATDS: 8.7999658255021304E-2): 1160 nM

SMILES: O=C1N=C(NCc2ccccc2)S/C1=C\c1ccc2ncccc2c1 [RO4442080-000]
- potency estimated from few doses (AAK1; CATDS: 8.89289230622759E-2): 1380 nM
- potency estimated from few doses (CLK1; CATDS: 0.13842928601840401): 521 nM
- potency estimated from few doses (CLK4; CATDS: 0.11834941417905): 701 nM
- potency estimated from few doses (CSNK2A1;CSNK2A3; CATDS: 0.15313565978355501): 438 nM
- potency estimated from few doses (CSNK2A2; CATDS: 0.175887275734743): 351 nM
- potency estimated from few doses (Q6ZSR9; CATDS: 0.110093670656788): 815 nM

SMILES: O=C1N=C(NCc2cccs2)SC1Cc1ccc2ncccc2c1 (stereo not shown) [RO4629078-000]
- potency estimated from few doses (ABL1; CATDS: 1.03104130889283E-2): 621 nM
- potency estimated from few doses (ABL2; CATDS: 1.75956171974825E-2): 217 nM
- potency estimated from few doses (BCR; CATDS: 1.49763815406264E-2): 286 nM
- potency estimated from few doses (CLK1; CATDS: 1.45453045118455E-2): 302 nM
- potency estimated from few doses (CLK4; CATDS: 1.03422471087564E-2): 616 nM
- potency estimated from few doses (CSNK2A1;CSNK2A3; CATDS: 1.1621769953454601E-2): 472 nM
- potency estimated from few doses (CSNK2A2; CATDS: 1.0295745768990301E-2): 623 nM
- potency estimated from few doses (FYN; CATDS: 9.7047847946103404E-3): 723 nM
- potency estimated from few doses (GAK; CATDS: 1.7863526328031998E-2): 211 nM
- potency estimated from few doses (HCK; CATDS: 1.13886455432966E-2): 493 nM
- potency estimated from few doses (LCK; CATDS: 1.24730570121841E-2): 406 nM
- potency estimated from few doses (PTK6; CATDS: 9.8307432544906398E-3): 699 nM
- potency estimated from few doses (Q6ZSR9; CATDS: 1.4224903483056099E-2): 314 nM
- potency estimated from few doses (RET): 328 nM
- potency estimated from few doses (RIPK2; CATDS: 9.4422951571236906E-3): 777 nM
- potency estimated from few doses (TNK1): 158 nM
- potency estimated from few doses (YES1; CATDS: 1.15943383738287E-2): 474 nM

SMILES: COc1cc(Nc2ccnc3cc(-c4ccncc4)ccc23)cc(OC)c1OC.Cl [GW494610A]
- potency estimated from few doses (ABL1; CATDS: 2.4379025884203698E-2): 1070 nM
- potency estimated from few doses (ABL2; CATDS: 2.97420098626874E-2): 523 nM
- potency estimated from few doses (BCR; CATDS: 4.8840213207685099E-2): 133 nM
- potency estimated from few doses (GAK; CATDS: 0.18484170134518799): 10.7 nM
- potency estimated from few doses (RIPK2; CATDS: 0.24490143470797801): 7.12 nM
- potency estimated from few doses (RIPK3; CATDS: 2.5857205413597002E-2): 848 nM

SMILES: c1ccc(Oc2ccc(Nc3ccnc4cc(-c5ccc(CN6CCCCC6)o5)ccc34)cc2)nc1 [GW567143X]
- potency estimated from few doses (ABL1; CATDS: 4.7219356438219597E-2): 634 nM
- potency estimated from few doses (FYN; CATDS: 4.4213624367354799E-2): 771 nM
- potency estimated from few doses (GAK; CATDS: 4.2163459383367997E-2): 895 nM
- potency estimated from few doses (HCK; CATDS: 0.14005546575241301): 68.8 nM
- potency estimated from few doses (LCK; CATDS: 5.0953813421882002E-2): 515 nM
- potency estimated from few doses (PTK6; CATDS: 0.13556199485993101): 72.4 nM
- potency estimated from few doses (RIPK2; CATDS: 0.12946024003761): 77.9 nM
- potency estimated from few doses (RIPK3; CATDS: 4.1439147975506997E-2): 948 nM
- potency estimated from few doses (YES1; CATDS: 5.50755734526098E-2): 421 nM

SMILES: COc1cccc(-n2cnc3c(N/N=C/c4ccncc4)ncnc32)c1 [GW813360X]
- potency estimated from few doses (ABL1; CATDS: 0.132287686029187): 2030 nM
- potency estimated from few doses (ABL2; CATDS: 0.19344614583088601): 869 nM
- potency estimated from few doses (BCR; CATDS: 0.226928346430948): 659 nM

SMILES: CN1CCN(Cc2cccc(-c3ccc4c(Nc5ccc(Oc6ccccc6)cc5)ccnc4c3)c2)CC1 [GW578342X]
- potency estimated from few doses (ABL1; CATDS: 7.7551536280391298E-2): 1560 nM
- potency estimated from few doses (HCK; CATDS: 0.21487500019283201): 115 nM
- potency estimated from few doses (LCK; CATDS: 8.3289760013849606E-2): 1190 nM
- potency estimated from few doses (PTK6; CATDS: 7.71683723921405E-2): 1600 nM
- potency estimated from few doses (RIPK2; CATDS: 0.17287191269560401): 177 nM
- potency estimated from few doses (RIPK3; CATDS: 0.10117998061927): 638 nM
- potency estimated from few doses (YES1; CATDS: 0.46544607401261401): 32.3 nM

SMILES: CN1CCN(Cc2ccc(-c3ccc4c(Nc5ccc(Oc6ccccn6)cc5)ccnc4c3)o2)CC1 [GW567140X]
- potency estimated from few doses (ABL1; CATDS: 9.3195013096343204E-2): 147 nM
- potency estimated from few doses (FYN; CATDS: 4.4615082678796297E-2): 675 nM
- potency estimated from few doses (GAK; CATDS: 3.56871929379163E-2): 1320 nM
- potency estimated from few doses (HCK; CATDS: 0.15093661180131901): 68.5 nM
- potency estimated from few doses (LCK; CATDS: 4.8128660017474401E-2): 557 nM
- potency estimated from few doses (PTK6; CATDS: 6.5275116077435802E-2): 284 nM
- potency estimated from few doses (RIPK2; CATDS: 0.141504972954966): 75.4 nM
- potency estimated from few doses (RIPK3; CATDS: 4.8755783013644902E-2): 540 nM
- potency estimated from few doses (YES1; CATDS: 6.0479326827192301E-2): 332 nM
